Sampled rows, rich in hits. Any-hit rate of the full collection: about 2.6%.
EWS-Fli inh – inhibitors of EWS/Fli oncoprotein transcriptional activity. A673 NR0B1-luciferase reporter, viability-normalised. inhibition, % at 12.6 µM. 350,000 tested, 0.67% active;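 active = mean inhibition of at least 50% after viability correction, with every replicate also passing that limit; inconclusive = mean reaches 50% but only one of two replicates passes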;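 also: firefly luciferase signal divided by Alamar Blue viability fluorescence both relative to DMSO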
LMP1 NFkB inh – inhibitors of Epstein-Barr LMP1-induced NF-kappaB reporter. LMP1-induced NF-kappaB luciferase reporter cells, luminescence. inhibition, % at 12.5 µM. 350,000 tested, 0.69% active; in the data active = inhibition above about 41%; inconclusive = no clear call, values can overlap the other calls
TROY signal inh – TROY signaling inhibition | inhibition, % at 10 µM | Q293 LMP1-TROYcd NF-kB luciferase reporter, 4 h | 360,000 tested, 0.98% active;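 active = compounds whose plate-normalised and pattern-corrected inhibition of the luciferase reporter signal at the single screening dose is 50% or more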
LGR2 inh – blocks bursicon-induced cAMP signaling via Drosophila LGR2 | HEK293 LGR2, CRE-luciferase, bursicon-stimulated, 4 h | inhibition, % at 9.99 µM | 380,000 tested, 0.35% active | AID 720647;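 active = drop in luminescence signal, shown as inhibition above about 50% in the replicate tests, limit read from the data, passing the limit was not always enough; inconclusive = probably only some replicates passing the limit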;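 also: agonist challenge used bursicon conditioned medium at about half maximal strength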
TWEAK Fn14 block – inhibitors of TWEAK-Fn14 interaction signaling. 360,000 tested, 2% active. TWEAK-stimulated Fn14 reporter cells, luciferase luminescence, 8 h. inhibition, % at 10 µM; in the data active = inhibition above about 50%
DNA binding – binds DNA displacing acridine orange; salmon sperm DNA acridine orange fluorescence polarization; shares compounds with EWS-Fli inh; AID 720586; AC35, µM (highest dose often 68 µM); 640 tested, 2% active;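 active = fitted curve reaches a 35% signal fall AC35 below twice the sample's top valid tested dose, actives reach about 48 µM in these data; inactive = the rest, including activity in the rising direction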;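 also: lower polarization ratio signals compound binding to DNA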
A number is an active result; . = inactive; ? = inconclusive; / = no result given; ! = a repeat was not active.

SMILES	EWS-Fli inh	LMP1 NFkB inh	TROY signal inh	LGR2 inh	TWEAK Fn14 block	DNA binding
C(=N\Nc1nc2ccccc2s1)/c1ccccn1	79.9	/	/	103.6	/	.
Cc1ccc(C(=O)NC(=S)Nc2ccc(-c3cc4ccccc4oc3=O)cc2)c(C)c1	/	.	/	/	.	/
CC(=O)ON=C1C=CC(=C(C#N)c2ccccc2)C=C1	56.3	/	.	.	.	.
CC(=O)c1cc(O)c2ccccc2c1O	.	.	.	.	.	/
COc1cccc(NC(=O)CN2CCN(S(=O)(=O)c3ccc(F)cc3)CC2)c1	.	.	.	.	.	/
C[C@H]1CN([C@@H](C)CO)C(=O)c2cc(-c3ccccc3)cnc2O[C@H]1CN(C)C(=O)Cc1ccccc1	.	/	/	.	/	/
COc1ccc(Nc2oc(COc3ccccc3OC)nc2C#N)cc1	54	56	.	/	55	.
COC(=O)C[C@@H]1CC[C@@H]2[C@H](COc3ccc(NC(=O)c4ccc(F)c(F)c4)cc3C(=O)N2C)O1	71.5	/	/	.	/	.
C[C@H]1CN([C@@H](C)CO)C(=O)c2cc(NC(=O)Nc3ccc4c(c3)OCO4)ccc2O[C@@H]1CN(C)S(=O)(=O)c1cn(C)cn1	.	/	/	.	/	/
COc1ccc(NC(=O)COC(=O)[C@@H]2CCCN2C(=O)c2cccs2)c(OC)c1	/	.	.	/	.	/
CCCn1c(C)cc(C(=O)CN2C(=O)c3ccccc3S2(=O)=O)c1C	81.7	82.2	.	56.4	.	.
Cc1ccc(Nc2nc(Nc3ccc(C)cc3)nc(SC3=NCCS3)n2)cc1	/	.	.	/	.	/
CC(C)C#Cc1cnc2c(c1)C(=O)N([C@@H](C)CO)C[C@@H](C)[C@H](CN(C)C(=O)c1cccnc1)O2	.	/	/	.	/	/
CCC(=O)N1CCCCN2[C@H](CO)[C@@H](c3ccc(-c4cccc(C(=O)N(C)C)c4)cc3)[C@@H]2C1	.	/	/	.	/	/
C[C@H]1CN([C@@H](C)CO)C(=O)Cc2cc(NC(=O)CCCCCC(=O)Nc3ccccc3N)ccc2O[C@H]1CN(C)Cc1ccc(C(F)(F)F)cc1	55.9	/	/	.	/	.
C[C@@H]1CN([C@@H](C)CO)C(=O)c2cc(/C=C/c3ccccc3)cnc2O[C@@H]1CN(C)C(=O)C1CCCCC1	.	/	/	.	/	/
Cc1ccc(-c2ccc3c(c2)O[C@@H](CN(C)C(=O)Nc2ccc(F)cc2)[C@H](C)CN([C@@H](C)CO)S3(=O)=O)cc1	54	/	/	.	/	.
O=C(NCc1cccnc1)C1Cc2c(-c3ccc(Cl)cc3)ccnc2O1 (stereo not drawn)	52	/	.	.	.	.
Cc1cc(C)c2sc(NNC(=O)c3ccc(S(=O)(=O)N4CCc5ccccc5C4)cc3)nc2c1	53.9	48.7	.	/	.	.
CC=Cc1ccc2n(c1=O)C[C@@H]1[C@@H](CO)[C@H](C(=O)N(C)C)[C@H]2N1CC1CCCCC1 (mixture of isomers)	.	/	/	.	/	/
C[C@H]1CN([C@@H](C)CO)C(=O)Cc2cc(NC(=O)CCCCCC(=O)Nc3ccccc3N)ccc2O[C@H]1CN(C)Cc1ccc(Cl)c(Cl)c1	50.5	/	/	.	/	.
COc1ccc(S(=O)(=O)Nc2cccc3c2O[C@H](CN(C)S(=O)(=O)c2ccc(Cl)cc2)[C@@H](C)CN([C@@H](C)CO)C3=O)cc1	.	/	/	.	/	/
CCCCCCCN(c1ccccc1)[C@@H]1C[C@H]2CCCC(=O)N3CC[C@@H](C1)[C@@H]23	62.4	.	.	52.2	.	.
CCN1/C(=C/C=C/c2oc3ccc(-c4ccccc4)cc3[n+]2CC)Oc2ccc(-c3ccccc3)cc21	90.5	43.5	.	.	55.9	22.4µM
C(=NNc1ccc2ccccc2n1)c1ccccn1	84.1	/	83.2	98.9	100.6	.
SMILES	EWS-Fli inh	LMP1 NFkB inh	TROY signal inh	LGR2 inh	TWEAK Fn14 block	DNA binding
CC(C)c1ccccc1NC(=O)COC(=O)CCN1C(=O)/C(=C\C=C\c2ccccc2)SC1=S	62	.	.	.	72	.
C[C@@H]1CN([C@@H](C)CO)C(=O)c2cccc(NC(=O)c3cnccn3)c2O[C@H]1CN(C)C(=O)Nc1ccc(C(F)(F)F)cc1	.	/	/	.	/	/
Cc1ccc(S(=O)(=O)N(C)C[C@H]2Oc3c(NC(=O)NC(C)C)cccc3C(=O)N([C@H](C)CO)C[C@@H]2C)cc1	.	/	/	.	/	/
COc1ccc(CN(C)c2ncnc3sccc23)c(OC)c1OC	63.0	.	.	.	.	.
C[C@@H]1CN([C@@H](C)CO)C(=O)c2cc(-c3cccc(F)c3)cnc2O[C@H]1CN(C)Cc1ccccn1	.	/	/	.	/	/
CCC(=O)Nc1ccc2c(c1)OCCO2	/	.	.	/	.	/
C[C@@H]1CN([C@@H](C)CO)C(=O)c2cccc(NS(=O)(=O)c3ccccc3)c2O[C@@H]1CN(C)Cc1ccc(C(=O)Nc2ccccc2N)cc1	52	/	/	.	/	.
COc1ccc(-c2nc(NC(=O)c3[nH]c(C)c(C(C)=O)c3C)sc2C)cc1	.	.	.	.	.	/
CO[C@@H]1CN(C)C(=O)c2cc(NS(=O)(=O)c3cccc(F)c3)ccc2OC[C@@H](C)N(C(=O)Cc2cccnc2)C[C@H]1C	.	/	/	.	/	/
CN1C(=O)c2cc(NC(=O)c3cccs3)ccc2OC[C@H]2O[C@H](CC(=O)NCCN3CCCCC3)CC[C@H]21	.	/	/	.	/	/
Cc1ccc(-c2cc(=O)c3ccccc3[nH]2)cc1	.	.	.	.	.	/
COc1ccc(NC(=O)Nc2ccc3c(c2)C(=O)N([C@@H](C)CO)C[C@@H](C)[C@@H](CN(C)C(=O)NC(C)C)OCCCC[C@@H](C)O3)cc1	.	/	/	.	/	/
COC(=O)C1=C(C)N(Cc2cccc(C(F)(F)F)c2)C(=NCc2ccc(OC)cc2)NC1c1cccc(F)c1 (stereo not drawn)	50.3	/	/	.	/	.
C[C@@H]1CN([C@H](C)CO)C(=O)c2cc(NC(=O)NC3CCCCC3)ccc2O[C@H]1CN(C)C(=O)Nc1ccc2c(c1)OCO2	.	/	/	.	/	/
Cc1sc2nc(CN3CCC(C)CC3)nc(Cl)c2c1C	72.5	/	/	/	/	.
CN(C)CC1CCC/C(=C\c2ccc(OC(=O)/C=C/c3ccccc3)cc2)C1=O (stereo not drawn)	.	.	.	.	.	/

Assay outcomes (PubChem BioAssay)
